# A selection: hits, their analogues and other compounds. The true share with any hit is near 12%.
# Sm TGR inh = S. mansoni TGR enzyme inhibition | Q962Y6 | purified TGR, DTNB reduction, TNB absorbance 405 nm | Potency, µM (doses to about 114 µM), inactives show at the highest dose activity change, negative = inhibition, usual class: inhibitors | 360,000 compounds, 3% hits; active means well fitted inhibition curve with a large enough effect; inconclusive means small, poorly fitted or top-dose-only effect; inactive means no such curve, though single readings can be large or run the other way; further: potency means the concentration at half of the fitted maximal effect; on the % scale 0 is the no-effect control and ±100 the full control effect; nearly all actives have a fitted effect of over 60% in size
#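 TGR 20 nM + NADPH 100 uM (dispensed conc.), cpd preinc 15 min RT; start with NADPH (500 uM addition) then DTNB (15 mM addition). Kinetic TNB absorbance, 405 nm filter. Four-parameter Hill fit across titration.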
# FMDV antiviral = foot and mouth disease virus antiviral activity. FMDV antiviral cell-based qHTS. Potency, µM (highest dose often 57.9 µM), for the others: at the top dose activity change, negative = inhibition, actives largely listed as inhibitors. 410,000 compounds, 1.2% hits; calls by dose curve; tested in HEK293T cells; further: read-out not given here; potency means the concentration at half of the fitted maximal effect; on the % scale 0 is the no-effect control and ±100 the full control effect; nearly all actives have a fitted effect of over 45% in size
# CHX counter = affects cycloheximide protein synthesis inhibition readout, counter-screen; max response, %; AID 2314; 300,000 compounds, 12% hits; cell reporter, cycloheximide protein synthesis inhibition counterscreen; in the data active means max response mostly above about 13%, no sharp cut-off; inactive means mostly below about 14%; further: read at 38.3 µM for the half of the compounds with a filed dose; 0% is about no effect
# Shiga toxin inh = blocks Shiga toxin action in Vero cells | Vero cells, Shiga toxin protein synthesis inhibition reporter | inhibition, % at 38.7 µM | 290,000 compounds, 9.2% hits | AID 2315; in the data active means inhibition mostly above about 28%, no sharp cut-off; inactive means mostly below about 43%; further: 0% is about no effect
# * = called active by the depositor; ? = inconclusive; nt = not tested or not shown; ! = not confirmed by another sample.
SMILES,Sm TGR inh,FMDV antiviral,CHX counter,Shiga toxin inh
O=C(Oc1ccc[nH]c1=O)c1ccc(F)cc1,nt,-14.6%,nt,nt
Cc1cc(C)cc(NC(=O)CCn2cnc3ccccc3c2=O)c1,-10.4%,-24.6%,nt,nt
NCC(O)c1ccc(O)c(O)c1 (configuration not stated),nt,-14.9%,nt,nt
O=C(c1ccc(OCCCc2cnc[nH]2)cc1)C1CC1,nt,nt,34.5*,80.1*
O=C1OC2(c3ccccc31)c1cc(I)c(O)c(I)c1Oc1c2cc(I)c(O)c1I,0.891µM*,nt,-6.5,15.7
O=C(/C=C/c1ccco1)NCc1ccc2c(c1)OCO2,14.1µM*,0.0%,16.4,11.0
CC1(C)Cc2c(cnn2-c2ccccc2)C(=O)/C1=N\NC(=O)c1ccccc1O,-5.6%,-25.6%,16.3*,32.2
COc1cccc(-c2nc(SCC(=O)Nc3ccc4c(c3)OCCO4)c(-c3ccc(C)cc3)[nH]2)c1,-0.1%,-14.5%,nt,nt
CC(C)C(=O)NC(=S)Nc1sc2c(c1C(N)=O)CCCC2,-5.8%,37.1%,24.7*,36.1*
CC(C)Sc1ccc(C(=O)Nc2ccc(F)cc2F)cn1,-0.6%,-8.4%,47.9*,50.0*
CC(C)(C)n1cnc2cc(NC(=O)c3ccc(Cl)cc3)ccc21,-8.5%,34.4%,32.6*,91.6*
CCOC(=O)c1c(C)[nH]c(C(=O)COC(=O)c2ccc(O)cc2)c1C,10.1%,4.2%,22.4*,54.1*
Oc1c(Cl)cc(Cl)cc1/C=N/c1nccs1,6.31µM*,-22.4%,-2.6,-2.8
Nc1ccccc1NC1=CC(=O)CC(c2ccco2)C1 (configuration not stated),-35.6%,-8.4%,46.7*,72.0*
CCOc1ccccc1NC(=O)Cn1cc(C(=O)c2cccc(OC)c2)c(=O)c2ccc(C)nc21,-0.4%,?,nt,nt
COc1ccc(C2CC(c3cccs3)=NN2C(=O)CN2CCCCC2)cc1 (configuration not stated),9.7%,45.3%,10.5,26.0*
Fc1ccc(-c2csc(Nc3ccccn3)n2)c(F)c1,0.0%,-6.5%,45.9*,39.6*
CN(CCO)c1c2c(nc3cc(-c4cccc(F)c4)nn13)CCCC2,1.1%,24.4%,42.1*,45.8
NC(=S)N/N=C/c1ccc(-c2ccc(SC(F)F)cc2)o1,-8.5%,-17.6%,37.7*,41.1*
O=C(NCCS(=O)(=O)N1CCN(c2ccc(F)cc2)CC1)C(c1ccccc1)c1ccccc1,-11.7%,-7.6%,nt,nt
Fc1cccc(NC(=S)NNc2ccccc2)c1,-25.8%,61.0%,34.4*,44.6*
COc1ccc2c(c1)c(CC(=O)NCc1cc([N+](=O)[O-])ccc1O)c(C)n2C(=O)c1ccc(Cl)cc1,-24.7%,39.8µM*,-2.2,-17.7
Cc1cccc(N2CCN(C(=O)c3ccc(N4CCCC4=O)cc3)CC2C)c1 (configuration not stated),-14.8%,31.6µM*,-3.8,-6.4
COc1ccc(CNC(=O)c2cnn3c(C)c(Cc4ccc(F)cc4)c(C)nc23)cc1,-2.8%,?,nt,nt
CC1(C)CC(=O)C(Sc2ccccc2)=C(O)C1,10µM*,-14.2%,10.7,0.8
SMILES,Sm TGR inh,FMDV antiviral,CHX counter,Shiga toxin inh
CCOc1ccccc1C(=O)N1CC(=O)Nc2ccc(Cl)cc2C1c1ccccc1 (configuration not stated),-2.1%,-16.7%,nt,nt
O=C(COc1ccccc1F)Nc1ccc(Cl)c(-c2nc3ccccc3[nH]2)c1,-4.2%,-3.6%,nt,nt
COC(=O)C1=C(C)N(Cc2ccco2)C(=O)N[C@H]1c1ccccc1,20µM*,nt,6.6,-10.3
c1ccc2oc(Cc3ccc(Cc4nc5ccccc5o4)cc3)nc2c1,-11.5%,?,-3.3,14.3
Cc1ccc(CNc2ccc(Cl)cc2[N+](=O)[O-])cc1,12.8%,31.5%,48.0*,72.2*
Oc1ccc(CN2CCN(Cc3ccccc3)CC2)c2cccnc12,10.4%,-7.5%,-5.5,-15.0
CCOc1ccc(NS(=O)(=O)c2ccc3c4c(cccc24)C(=O)N3)cc1,0.6%,6.3%,nt,nt
CCN(CC)C(=O)c1sc2c(c1C)c(=O)n(-c1ccc(OC)cc1OC)c(=O)n2CC(=O)c1ccc(Cl)cc1,1.8%,-5.8%,nt,nt
CC(=O)Nc1ccc(NC(=O)CSc2nnnn2-c2ccc3c(c2)OCCO3)cc1,8.8%,-24.1%,9.9,-3.5
O=C(Nc1ccc(Cl)c(S(=O)(=O)N2CCOCC2)c1)c1ccc2c(c1)OCO2,nt,31.6µM*,nt,nt
Cc1oc(-c2cccs2)[n+]([O-])c1C,-31.1%,16.5%,-1.8,7.8
O=C(CSc1nnc(NC(=O)NC2CCCCC2)s1)Nc1ccccc1F,10.5%,17.4%,nt,nt
CC(C)c1ccc(N=Cc2c(O)c3ccccc3oc2=O)cc1,2.6%,?,59.9*,64.2*
O=C(c1ccco1)[C@@H]1[C@@H]2C(=O)N(c3ccccc3)C(=O)[C@@H]2C2c3ccccc3C=CN21 (some centres not stated),56.2µM*,13.3%,14.1,9.3
CC1CCN(C(=O)c2cc(-c3ccccc3O)on2)CC1,3.4%,23.2%,39.0*,85.4*
CCCn1c(SCc2nc(-c3ccccc3OCC)no2)nnc1-c1ccc(Cl)cc1,-12.4%,-14.5%,nt,nt
Cn1c(=O)n(CC(N)=O)c2ccccc21,0.1%,-4.1%,-1.7,-25.3
O=[N+]([O-])c1ccc(C2=Nc3cc(Cl)ccc3OC2)cc1,-18.1%,19.3%,12.1,62.1*
COC(=O)CSc1nc(C)cc(C(F)(F)F)c1C#N,2.2%,0.0%,-2.9,-10.7
Cc1ccccc1C(=O)NC(CC(C)C)C(=O)OCc1cc(=O)n2cc(Br)ccc2n1 (configuration not stated),-0.8%,17.5%,28.0*,36.1*
COCO[C@H]([C@@H](C)C=C(Br)Br)[C@@H](C)COCc1ccc(OC)cc1,nt,nt,12.7,7.5
COc1ccc(CN(CCN(C)C)c2ncccn2)cc1,nt,-1.6%,nt,nt
CCOC(=O)N1CCN(C(=O)c2ccc3c(c2)N(Cc2ccccc2F)C(=O)c2ccccc2S3(=O)=O)CC1,2.7%,4.7%,nt,nt
CC(C)c1ccc(N2CC(C)(C)C2=O)cc1,?,31.7%,28.9*,74.2*
Cc1ccc(N/C=C(\C#N)c2ccc(OCCCF)cc2)cc1,-0.3%,17.5%,21.2,73.7
Cc1ccc(CN(C(=O)COc2c(C)cccc2C)C2CCS(=O)(=O)C2)o1 (configuration not stated),-3.9%,-15.8%,nt,nt
COc1ccc(-n2nc3cc(C)c(N)c(Br)c3n2)cc1,39.8µM*,18.7%,62.6*,127.6*

# High-throughput results deposited in PubChem BioAssay by National Center for Advancing Translational Sciences (NCATS).
